Results filed as inconclusive are left out. The source made the active and inactive calls. Unless noted, the call rests on the fitted dose curve.
Columns and labels:
[1] = qHTS assay to identify small molecule agonists of the vitamin D receptor (VDR) signaling pathway - cell viability counter screen (AID 743224; active means well fitted curve in the direction sought with a large enough effect in the repeat runs; an effect the other way counts as inactive or inconclusive; further: series mostly up to about 63 µM; nearly all actives have a fitted effect of over 50% in size)
How it was run: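 Here cell health was gauged by luminescent ATP detection (CellTiter-Glo, 30 min RT) in VDR-bla cells that had been incubated with test compounds for 16 h at 37C and 5% CO2.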

[2] = qHTS assay to identify small molecule antagonists of the vitamin D receptor (VDR) signaling pathway - cell viability counter screen (AID 743225; active means well fitted curve in the direction sought with a large enough effect in the repeat runs; an effect the other way counts as inactive or inconclusive; further: nearly all actives have a fitted effect of over 50% in size)
How it was run: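 Cytotoxicity counter screen read by CellTiter-Glo luminescence (30 min, room temperature) in the same wells as the VDR-bla antagonist readout. HEK 293T VDR-UAS-bla cells had 16 h at 37C with compound and 3 nM (final) 1-alpha,25-dihydroxyvitamin D3, then 2 h with FRET substrate.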

[3] = qHTS assay to identify small molecule agonists of the NFkB signaling pathway (AID 1159509; active means well fitted curve in the direction sought with a large enough effect in the signal ratio in the repeat runs, not every such curve was filed as active; the % refers to the signal ratio; further: series mostly up to about 61 µM)
How it was run: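 NFkB-bla ME-180 cells with a beta-lactamase reporter under an NF-kB response element were plated overnight, treated with compounds in DMSO for 5 hr at 37 C, then loaded with FRET substrate for 1.5 hr at room temperature.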

[4] = qHTS assay to identify small molecule agonists of the NFkB signaling pathway - cell viability counter screen (AID 1159515); further: series mostly up to about 61 µM; nearly all actives have a fitted effect of over 55% in size
How it was run: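 5 hr compound treatment of NFkB-bla ME-180 cells (2,000/well, seeded overnight beforehand), followed by reporter substrate for 1.5 hr. CellTiter-Glo added afterward; luminescence after 30 min RT.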

[5] = qHTS assay to identify small molecule agonists of the endoplasmic reticulum stress response signaling pathway (AID 1159516; active means well fitted activation curve with a large enough effect in the signal ratio in the repeat runs, not every such curve was filed as active; the % refers to the signal ratio)
How it was run: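 Reporter HeLa cells (ESRE-beta-lactamase) underwent 5 hr compound incubation at 37 C and 5% CO2 in quantitative HTS format. Detection followed 2 hr of FRET substrate loading at room temperature.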

[6] = qHTS assay to identify small molecule antagonists of the retinoid-related orphan receptor gamma (ROR-gamma) signaling pathway - cell viability counter screen (AID 1159520; active means well fitted curve in the direction sought with a large enough effect in the repeat runs; an effect the other way counts as inactive or inconclusive; further: nearly all actives have a fitted effect of over 50% in size)
How it was run: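 Tet-on ROR gamma CHO cells (1,000/well) were plated 4 hr, given compounds in DMSO for 2 hr at 37 C, then induced with 1 uM final doxycycline for 16 hr. Viability was read as ATP by CellTiter-Glo luminescence after 30 min.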

[7] = biological target: Nuclear receptor ROR-gamma (Homo sapiens) (UniProt P51449); assay: qHTS assay to identify small molecule antagonists of the retinoid-related orphan receptor gamma (ROR-gamma) signaling pathway (AID 1159521; active means well fitted curve in the direction sought with a large enough effect in the repeat runs; an effect the other way counts as inactive or inconclusive; further: top concentration of the series differs between compounds; nearly all actives have a fitted effect of over 50% in size)
How it was run: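 Antagonist read-out: drop in luminescence (ONE-Glo) from an RORE-LUC reporter in CHO cells with doxycycline-inducible ROR-gamma; 2 hr compound pretreatment, 1 uM doxycycline, 16 hr incubation at 37 C.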

[8] = qHTS assay to identify small molecule agonists of the AP-1 signaling pathway - cell viability counter screen (AID 1159525); further: nearly all actives have a fitted effect of over 55% in size
How it was run: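 ME-180 AP-1-bla, 2500 cells/well, Opti-MEM + 0.5% dialyzed FBS; overnight 37 °C; cpd 15-pt titration, 5 h 37 °C; CellTiter-Glo 30 min RT; luminescence read; normalised to TOAB and DMSO controls.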

[9] = qHTS assay to identify small molecule agonists of the AP-1 signaling pathway (AID 1159526)
[10] = qHTS assay to identify small molecule agonists of the endoplasmic reticulum stress response signaling pathway - cell viability counter screen (AID 1159517)
How it was run: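 Luminescence readout: CellTiter-Glo, 30 min RT, same wells as the ESRE-bla reporter read. HeLa ESRE-bla, 1,500 cells/well, o/n 37 C; cpd 5 hr 37 C/5% CO2.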

Measured: Potency

CC(C)(C)c1nnc(NS(=O)(=O)c2ccc(N)cc2)s1
not listed: [10]
inactive: all other assays above

N[C@@H](CCC(=O)Nc1ccc([N+](=O)[O-])cc1)C(=O)O
not listed: [1] | [6]
inactive: all other assays above

C#CC(C)N(C)C(=O)Nc1ccc(Cl)cc1 (stereo not given)
not listed: [6] | [8]
inactive: all other assays above

Cc1ccsc1/C=C/C1=NCCCN1C
not listed: [10]
inactive: all other assays above

Nc1ccc(S(=O)(=O)Nc2ccc(Cl)nn2)cc1
not listed: [8] | [10]
inactive: all other assays above

CCn1ccc(NS(=O)(=O)c2ccc(N)cc2)nc1=O
not listed: [6] | [8]
inactive: all other assays above

BrCc1cccc(Oc2ccccc2)c1
not listed: [7] | [8] | [10]
inactive: all other assays above

O=C1CC(c2ccc(Cl)cc2)CC(=O)N1
not listed: [1] | [8] | [10]
inactive: all other assays above

Cc1ccc2c(c1)OCC(=O)CO2
not listed: [2] | [6] | [10]
inactive: all other assays above

CC(C)C[C@H](NC(=O)CNC(=O)[C@H](Cc1ccc(O)cc1)NC(=O)[C@H](CO)NC(=O)[C@H](Cc1c[nH]c2ccccc12)NC(=O)[C@H](Cc1cnc[nH]1)NC(=O)[C@@H]1CCC(=O)N1)C(=O)N[C@@H](CCCN=C(N)N)C(=O)N1CCC[C@H]1C(=O)NCC(N)=O (stereo in doubt)
not listed: [8] | [10]
inactive: all other assays above

O=C(O)C(=O)Cc1ccccc1
not listed: [10]
inactive: all other assays above

COC(=O)CCc1ccc(OCC(O)CNC(C)C)cc1 (stereo not given)
not listed: [6]
inactive: all other assays above

CC(N)C(=O)OC(C)(C)Cc1ccc(Cl)cc1 (stereo not given)
not listed: [10]
inactive: all other assays above

Cc1ccccc1OCC(O)CO (stereo not given)
not listed: [1] | [6] | [7]
inactive: all other assays above

COc1ccc(C2CNC(=O)C2)cc1OC1CCCC1 (stereo not given)
not listed: [6]
inactive: all other assays above

CO[C@@H]1[C@@H](OC(N)=O)[C@@H](O)[C@H](Oc2ccc3c(O)c(NC(=O)c4ccc(O)c(CC=C(C)C)c4)c(=O)oc3c2C)OC1(C)C
not listed: [6]
inactive: all other assays above

CC(=O)Nc1ccc(S(=O)(=O)Nc2ccc([N+](=O)[O-])cc2)cc1
not listed: [1] | [6]
inactive: all other assays above

COc1ccc2nc(SCc3ncc(C)c(OC)c3C)[nH]c2c1
not listed: [6] | [8]
inactive: all other assays above

CC(C)=CCOC(=O)c1ccccc1
not listed: [2] | [10]
inactive: all other assays above

C[C@@H](Oc1ccc(CNC(=O)c2cccnc2Oc2ccc3c(c2)OCO3)c(F)c1)C(=O)O
not listed: [6]
inactive: all other assays above

O=C1CCCC(=O)O1
not listed: [1] | [6] | [8]
inactive: all other assays above

CCCCCCCCSCC
not listed: [2] | [10]
inactive: all other assays above

O=C(O)c1cc(Cl)cc([N+](=O)[O-])c1Cl
not listed: [2] | [10]
inactive: all other assays above

Oc1ccccc1-c1nnco1
not listed: [6]
inactive: all other assays above

COc1nccnc1NS(=O)(=O)c1ccc(N)cc1
not listed: [8] | [10]
inactive: all other assays above

COc1cc(NS(=O)(=O)c2ccc(N)cc2)nc(OC)n1
not listed: [6] | [8]
inactive: all other assays above

CN(C)CCOCCO
inactive: [3] | [4] | [5] | [6] | [9]

Nc1ncnc(Nc2ccccc2)n1
not listed: [10]
inactive: all other assays above

Cc1cc(C(C)(C)C)c(O)c(C)c1CC1=NCCN1
not listed: [10]
inactive: all other assays above

C[C@H](CCC(=O)O)[C@H]1CC[C@H]2[C@@H]3C(=O)C[C@@H]4CC(=O)CC[C@]4(C)[C@H]3CC(=O)[C@]12C
inactive: [2] | [3] | [4] | [6] | [7] | [9]

O=C(CCNNC(=O)c1ccncc1)NCc1ccccc1
not listed: [5]
inactive: all other assays above

C=C(C)C(=O)OCCN(CC)CC
not listed: [4]
inactive: all other assays above

CC1(CO)CN(c2ccccc2)NC1=O (stereo not given)
not listed: [1] | [2] | [4]
inactive: all other assays above

CC(C)(C)OC(=O)c1ccc(O)cc1
not listed: [2] | [5]
inactive: all other assays above

O=C(NCCc1c[nH]c2ccccc12)c1cccnc1
not listed: [5] | [6]
inactive: all other assays above

O=S(=O)(O)c1cc(O)c2ccc(Nc3ccccc3)cc2c1
not listed: [5]
inactive: all other assays above

O=C1c2ccccc2C(=O)N1CCl
not listed: [2] | [6] | [10]
inactive: all other assays above

CCCCCCCCC1CCC(=O)O1 (stereo not given)
not listed: [1] | [5]
inactive: all other assays above

COCCOCCOCCOCCO
not listed: [2] | [5]
inactive: all other assays above

FC(F)(F)c1ccccc1-n1ccnc1
not listed: [6] | [10]
inactive: all other assays above

CCCCCCOc1ccccc1C(N)=O
not listed: [5] | [8] | [10]
inactive: all other assays above

O=S(=O)(O)CCN1CCN(CCO)CC1
not listed: [5] | [6]
inactive: all other assays above

CC1COc2ccccc2N1 (stereo not given)
not listed: [5] | [6]
inactive: all other assays above

CC(C)C(=O)OCc1cccc(OC(=O)[C@@H]2N3C(=O)[C@@H](NC(=O)Cc4ccccc4)[C@H]3SC2(C)C)c1
not listed: [5]
inactive: all other assays above

CCCN1C[C@H](CSC)C[C@@H]2c3cccc4[nH]cc(c34)C[C@H]21
not listed: [6] | [10]
inactive: all other assays above

Cc1c(I)c(=O)n(-c2ccccc2)n1C
not listed: [5]
inactive: all other assays above

Cc1ccc(S(=O)(=O)O)c(C)c1
inactive: [1] | [2] | [3] | [4] | [10] | [9]

CCOCCOC(=O)/C=C/c1ccc(OC)cc1
not listed: [1] | [5] | [7]
inactive: all other assays above

CC(=O)c1ccc2c(c1)Cc1ccccc1-2
not listed: [5]
inactive: all other assays above

CCCCCCOC(=O)CC
not listed: [5]
inactive: all other assays above

CCOc1cc([N+](=O)[O-])c(OCC)cc1N1CCOCC1
not listed: [5] | [7]
inactive: all other assays above
